# Reference: the supplement of paper PMC6555819
# Legend:
# Assay in all cases: PBM binding z-score (relative to random genomic background probes); higher = stronger binding; sequences stand for … in GC…GCGATTGACAGCGTAGAATGAAGG
# [1] = test system: PPARg:RXRa DBDmut IVT, anti-RXR (DBD mutation: RXRa K156A/R161A, NR concentration 270 nM, RXRa partner concentration 90 nM)
# Outline: (§1)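 Custom Agilent 4×180K protein-binding microarrays carried double-stranded probes, each with a 34-nt variable region. These regions held direct-repeat seeds, single-nucleotide variants, half-site ablations and random human genomic background sequences. Ligand-free nuclear receptor dimers were incubated on the arrays for 1 h, antibodies against each partner (one per run) detected binding, and scanned fluorescence was regression-normalized. Binding z-scores take the random background probes as reference.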
# [2] = test system: PPARg:RXRa IVT, anti-PPARg (NR concentration 270 nM, RXRa partner concentration 90 nM)
# Outline: as §1
# [3] = test system: PPARg DBDmut:RXRa IVT, anti-PPARg (DBD mutation: PPARg1 K132A/R137A, NR concentration 270 nM, RXRa partner concentration 90 nM)
# Outline: as §1
# [4] = test system: PPARg DBDmut IVT, anti-PPARg (DBD mutation: PPARg1 K132A/R137A, NR concentration 270 nM)
# Outline: as §1
# [5] = test system: PPARg homodimer (NR concentration 180 nM)
# Outline: as §1
# [6] = test system: PXR:RXRa (NR concentration 270 nM, RXRa partner concentration 90 nM)
# Outline: as §1
# [7] = test system: PXR homodimer (NR concentration 270 nM)
# Outline: as §1
# [8] = test system: RARa:RXR (NR concentration 270 nM, RXRa partner concentration 90 nM)
# Outline: as §1
# [9] = test system: RARa homodimer (NR concentration 270 nM)
# Outline: as §1
# [10] = test system: RARb:RXRa (NR concentration 270 nM, RXRa partner concentration 90 nM)
# Outline: as §1
Sequence,PBM binding z-score [1],PBM binding z-score [2],PBM binding z-score [3],PBM binding z-score [4],PBM binding z-score [5],PBM binding z-score [6],PBM binding z-score [7],PBM binding z-score [8],PBM binding z-score [9],PBM binding z-score [10]
AGAACGAGGCCACGCTGAGTTGATAGCAGAGTAG,3.08,2.31,0.24,0.0825,-0.457,-0.0371,-0.451,-0.283,-0.379,1.17
TGTTGTAGATCAATAGAGGTTAAGAAAGTGCGCT,-0.0957,0.893,1.29,1.09,1.38,3.29,0.289,1.76,1.61,1.01
CCTTCCGGGTCACTCCAGGTTATAGCATCGGAGT,3.76,4.8,0.383,-0.795,1.88,4.83,0.335,3.65,0.518,3.77
GGAACGAGGGCATTCGTGTTGATAGCATGGCGAT,3.27,2.25,-0.566,-0.299,0.242,0.774,0.237,0.37,-0.471,1.62
CCTATTAGTTGACTATAAGGGCAACCGAAGCTCG,0.032,0.399,0.358,0.398,0.891,0.229,0.676,0.501,1.22,1.25
TCTGCTAGTTCAGTTGGTCAGCTAACGAGCTGCC,0.762,0.394,-0.505,-0.636,-1.77,-0.0751,-0.641,-0.244,-1.61,0.778
CTCGAAAGGTCGTGCTCAGGTGCGTATACCAAAC,0.285,1.52,0.6,0.566,0.856,3.09,0.43,3.46,-0.163,3.75
CGAACTAGGTCATTCACAGGACAGTGAATAGTAA,8.25,8.21,1.5,0.729,1.48,1.77,0.314,2.2,0.779,3.72
TCTTGTAGATCAAACGTTAAGAAAGCCGAAGCCT,2.23,0.376,0.781,0.516,-0.0553,0.00909,-0.155,0.0712,-0.409,-0.19
CCTAGCAGGCCAGGGTCACACAAGCATTTCGCTT,0.592,1.47,-0.955,-1.08,1.19,3.43,-0.631,4.06,0.145,2.9
CCTTACGGGTCATTCCAGGTTATAGCATCGGAGT,2.86,3.39,0.145,-0.0638,1.34,5.52,0.529,3.91,0.74,3.51
CCGACTCGGGCAAGGTTACCATAACGCACAGCCA,0.68,0.196,-0.901,-1.26,-0.121,0.246,-0.0787,0.655,-0.459,1.33
ATCTCTAGGTAACAAGTTCAGTGAAAGAGAGGAC,3.46,3.2,1.03,1.64,1.58,1.71,2.41,0.933,1.19,1.85
GATACCGGGTCAAGGCCAGAGTACGCGTATTGAT,2.4,4.67,0.967,0.0234,0.895,2.62,0.124,2.97,0.054,3.9
CGAACGAGGGCATGAGTTGGTAGCAAATGCCGAT,2.72,1.66,0.738,-0.612,-0.306,0.171,-0.43,0.384,-0.55,1.81
ACTATTAGGTGAGACGAGGGCAACCGATAGGTTG,4.85,3.95,1.23,0.854,1.46,2.81,0.453,1.39,0.564,1.64
TAGAGTAGGTTAGGGGCATTCAGAATGGCGTCGA,2.77,3.28,1.38,0.566,1.85,1.08,1.72,0.913,1.66,1.81
CCAGACAGGTGAAAGGTAACACAGTCTGGTACGC,2.09,3.4,-0.472,-0.499,0.837,1.29,-0.0519,1.69,0.436,1.36
TCATATAGGTAAACAGGTGAACGTCCGTAAGTTA,5.34,5.19,1.47,1,1.69,1.09,0.569,1.4,1.29,0.977
TCTATTAGTTGAGGGGCAACCGACGAGTCCGTTT,2.72,0.341,0.599,1.29,1.09,0.857,0.479,0.515,0.621,0.903
AGATGTAGGTTATCGGGTCATTCAGTTTGCGCAT,7.36,7.13,2.95,1.82,2.53,4.02,7.55,4.01,1.35,2.73
TCTTGTAGATCCATAGAGGTTAAGAAAGTGCGCT,1.15,0.128,1.1,0.975,0.227,2.66,0.0814,1.35,0.858,0.837
